Data taken from PubChem BioAssay (EPA / NIEHS).
Activity calls are given as the source filed them. How the source made its calls: active means hit-call score of the fitted dose curve at least 0.9, where 1 is the maximum; inactive means score below 0.9.

assay: ATG_M_19_CIS: Attagene CIS-FACTORIAL HepG2 Assay for M19 Transcription Factor (Internal Marker) (AID 2282939); details: HepG2 Attagene CIS-FACTORIAL M19 internal marker reporter; actives raise or lower the signal
Description: ATG_CIS is a cell-based, multiplexed-readout assay that uses HepG2, a human liver cell line, with measurements taken at 24 hours after chemical dosing in a 24-well plate.ATG_M_19_CIS is one of 52 assay component(s) measured or calculated from the ATG_CIS assay. It is designed to make measurements of mRNA induction, a form of inducible reporter, as detected with fluorescence intensity signals by Reverse transcription polymerase chain reaction (RT-PCR) and Capillary electrophoresis technology.Data from the assay component ATG_M_19_CIS was analyzed into 1 assay endpoint. This assay endpoint, ATG_M_19_CIS, was analyzed with bidirectional fitting relative to DMSO as the negative control and baseline of activity. Using a type of inducible reporter, measures of mRNA for gain or loss-of-signal activity can be used to understand the background control at the transcription factor-level as they relate to the gene . Furthermore, this assay endpoint can be referred to as a secondary readout, because this assay has produced multiple assay endpoints where this one serves a background control function. To generalize the intended target to other relatable targets, this assay endpoint is annotated to the background measurement intended target family, where the subfamily is internal marker.
Human liver HepG2 cells are transiently transfected with multiple reporter transcription units (MRTUs) in 6-well plates using FuGene 6 reagent (Roche; 3 ml FuGene/1 mg DNA). The MRTU constructs are regulated by a cis-regulating element (promoter). […] A major difference between the CIS and TRANS system is that in CIS activities of endogenous TFs are measured, whereas the TRANS assay evaluates changes in activities of exogenous, chimeric NR-Gal4 proteins. […] At the end of 24 hour incubation, total RNA was isolated using TriZol reagent (Invitrogen). The isolated RNA is then reverse-transcribed using oligo(dT) primer and Mo-MLV reverse transcriptase (Invitrogen) with DNAse I (Ambion) treatment for 30 min. The one-tenth of the produced cDNA was amplified by PCR using Taq DNA polymerase (Invitrogen) and two reporter sequence-specific primers. The PCR products were fluorescently labeled by primer extension with 6-arboxyfluorescein (6-FAM) 5'-labeled reporter sequence-specific primer (2 min at 95 C, 20 s at 68 C and 10 min at 72 C) and these products were digested with 5U of HpaI (New England Biolabs) for 2h at 37 C. The fragments were purified using Qiaquick PCR columns (Qiagen), analyzed on an ABI 3130xL genetic analyzer (Applied Biosystems) with peak positions identified by using a set of X-rhodamine (ROX)-labeled MapMarker1000 molecular weight standards (BioVentures). The raw capillary electrophoresis data was processed using Attagraph software (Attagene).

Compound	outcome	AC50
COC(=O)c1ccccc1O	inactive	–
CCc1cc(SCc2sc(-c3ccc(C(F)(F)F)cc3)nc2CN2CCN(c3ccc(OC)cc3)CC2)ccc1OCC(=O)O	inactive	–
O=C1OC(=O)C2C3C=CC(C3)C12 (stereo not given)	inactive	–
CCOC(=O)COc1ccc2c(c1)CC(NCC(O)c1cccc(Cl)c1)CC2 (stereo not given)	inactive	–
CCOC(=O)c1ccc(C2CCC(NC[C@H](O)COc3ccc(O)c(NS(C)(=O)=O)c3)CC2)cc1 (stereo not given in full)	inactive	–
O=C1CCCCCN1	inactive	–
CN(C)c1ccc(N=NS(=O)(=O)O)cc1	inactive	–
Nc1nc2ncc(CNc3ccc(C(=O)N[C@@H](CCC(=O)O)C(=O)O)cc3)nc2c(=O)[nH]1	inactive	–
CC(O)CN(CCN(CC(C)O)CC(C)O)CC(C)O (stereo not given)	inactive	–
CCC(C)(C)C(=O)O[C@H]1C[C@@H](C)C=C2C=C[C@H](C)[C@H](CC[C@@H]3C[C@@H](O)CC(=O)O3)[C@H]21	inactive	–
O=C(OC[C@H]1O[C@@H](OC(=O)c2cc(O)c(O)c(OC(=O)c3cc(O)c(O)c(O)c3)c2)[C@H](OC(=O)c2cc(O)c(O)c(OC(=O)c3cc(O)c(O)c(O)c3)c2)[C@@H](OC(=O)c2cc(O)c(O)c(OC(=O)c3cc(O)c(O)c(O)c3)c2)[C@@H]1OC(=O)c1cc(O)c(O)c(OC(=O)c2cc(O)c(O)c(O)c2)c1)c1cc(O)c(O)c(OC(=O)c2cc(O)c(O)c(O)c2)c1	inactive	–
NC(=O)NO	inactive	–
CCCCCCc1ccc(O)cc1O	inactive	–
CC(C)CC(C)(O)C#CC(C)(O)CC(C)C (stereo not given)	inactive	–
CC(=O)OC[C@H]1O[C@@](COC(C)=O)(O[C@H]2O[C@H](COC(C)=O)[C@@H](OC(C)=O)[C@H](OC(C)=O)[C@H]2OC(C)=O)[C@@H](OC(C)=O)[C@@H]1OC(C)=O	inactive	–
CC(C)=CCCC(C)=CC=O	inactive	–
O=C(CCCCCCCCc1cccnc1)N1CCC(C=C(c2ccccc2)c2ccccc2)CC1	–	59.4 µM (active)
CC(C)CCCCCCOC(=O)c1ccc(C(=O)OCCCCCCC(C)C)c(C(=O)OCCCCCCC(C)C)c1	inactive	–
C1N2CN3CN1CN(C2)C3	inactive	–
CC(C)(O)c1coc(S(=O)(=O)NC(=O)Nc2c3c(cc4c2CCC4)CCC3)c1	inactive	–

Compound	outcome	AC50
COc1ccc(/C=C/S(=O)(=O)NC(=O)c2ccc(C)cc2Cl)cc1	inactive	–
O=C(O)CCN(C1(C(=O)NO)CCCC1)S(=O)(=O)c1ccc(Oc2ccc(F)cc2)cc1	inactive	–
Cc1ccc(O)cc1	inactive	–
Cn1c(=O)c2c(ncn2C)n(C)c1=O	inactive	–
CC(C)=CCCC(C)CCO (stereo not given)	inactive	–
CC1(C)C(=O)N(Br)C(=O)N1Br	inactive	–
CC1=CC(=O)CC(C)(C)C1	inactive	–
Cc1ccc(C)c(O)c1	inactive	–
COC(=O)c1c(Cl)c(Cl)c(C(=O)OC)c(Cl)c1Cl	inactive	–
C=CC(=C)CCC=C(C)C	inactive	–
O=C(O)c1cccc(Oc2ccccc2)c1	inactive	–
Oc1ccc2c(c1)-c1ccccc1C2	inactive	–
On1ccccc1=S	inactive	–
CC(=O)c1ccc2c(c1)[C@H](NC(=O)c1ccc(F)cc1)[C@@H](O)C(C)(C)O2	inactive	–
CC[C@H]1CC[C@H](NCc2cc3c(cc2OC)[C@H]2C[C@H]2C(=O)N3C)[C@H](c2ccccc2)N1	inactive	–
Cc1ccc(N)cc1O	inactive	–
CCN(C(=O)c1cc(C)cc(OC[C@H](C)Nc2ccncc2)c1)C(C)C	inactive	–
Fc1ccccc1[C@@H](F)COC1CCC(Nc2ncnc3[nH]ncc23)CC1 (stereo not given in full)	inactive	–
O=C(NS(=O)(=O)/C=C/c1ccccc1)c1ccc(F)cc1Cl	inactive	–
Nc1cccc(N)c1	inactive	–
